Data taken from the supplement of paper PMC12350171.
Where a name gives a salt, the structure may show the parent alone. A number with no mark means an inactive call.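 The calls were made as follows: active = AUC significantly below DMSO controls by Student t-fit with adjusted P under 0.01; inactive = not significantly reduced.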

Test system: Haemophilus parainfluenzae
Assay: growth AUC normalised to DMSO control (fraction of control); higher = less growth inhibition, active = hit call of the paper
Details: 20 µM
Outline: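 After two anaerobic passages, pathogens were added at a starting OD578 of 0.01 to pre-reduced mGAM plates holding compound at 20 μM with 1% DMSO; hemin and NAD were supplemented for Haemophilus parainfluenzae. Sealed with breathable membranes, plates were read at OD578 hourly for 24 h, in three biological replicates. The trapezoidal rule, applied up to the exponential-to-stationary transition, gave the growth-curve AUC, which was normalised to DMSO controls on the same plate.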

SMILES | growth AUC normalised to DMSO control
CCOC(=O)[C@H](CCc1ccccc1)N[C@@H](C)C(=O)N1CCC[C@H]1C(=O)O [Enalapril maleate] | 1.03
CO[C@@]1(NC(=O)CSCC#N)C(=O)N2C(C(=O)O)=C(CSc3nnnn3C)CS[C@@H]21 [Cefmetazole sodium salt] | 0.0246 (active)
C[C@H](CCC(=O)O)[C@H]1CC[C@H]2[C@@H]3[C@@H](O)C[C@@H]4C[C@H](O)CC[C@]4(C)[C@H]3CC[C@]12C [Urosiol] | 1.01
Clc1ccc2c(c1)C(N1CCNCC1)=Nc1ccccc1O2 [Amoxapine] | 0.963
CCOC(=O)OC(C)OC(=O)[C@@H]1N2C(=O)[C@@H](NC(=O)[C@H](N)c3ccccc3)[C@H]2SC1(C)C (stereo partly drawn) [Bacampicillin hydrochloride] | 0.0618 (active)
CC(C)(C(=O)c1cccnc1)c1cccnc1 [Metyrapone] | 0.991
Clc1ccc(COC(Cn2ccnc2)c2ccc(Cl)cc2Cl)cc1 (stereo not drawn) [Econazole nitrate] | 1.09
N=C(N)NCCN1CCCCCCC1 [Guanethidine sulfate] | 1.03
COc1cccc2c1C(=O)c1c(O)c3c(c(O)c1C2=O)C[C@@](O)(C(C)=O)C[C@@H]3O[C@H]1C[C@H](N)[C@H](O)[C@H](C)O1 [Daunorubicin hydrochloride] | 0.997
NC[C@@H]1O[C@H](O[C@H]2[C@@H](O)[C@H](O[C@@H]3[C@@H](O)[C@H](N)C[C@H](N)[C@H]3O[C@H]3O[C@H](CN)[C@@H](O)[C@H](O)[C@H]3N)O[C@@H]2CO)[C@H](N)[C@@H](O)[C@@H]1O [Neomycin sulfate] | 0.923
COc1ccc(/C=C/C(=O)Nc2ccccc2C(=O)O)cc1OC [Tranilast] | 1.01
CCOc1ccccc1OCC1CNCCO1 (stereo not drawn) [Viloxazine hydrochloride] | 0.967
Cn1c(=O)c2c(ncn2C)n(C)c1=O [Caffeine] | 1.04
CN[C@H]1CC[C@@H](c2ccc(Cl)c(Cl)c2)c2ccccc21 [Sertraline] | 0.929
CC(C)(Sc1cc(C(C)(C)C)c(O)c(C(C)(C)C)c1)Sc1cc(C(C)(C)C)c(O)c(C(C)(C)C)c1 [Probucol] | 1.01
CC(C)(Oc1ccc(Cl)cc1)C(=O)O [Clofibric acid] | 0.908
CN(C)CCOC(c1ccccc1)c1ccccc1.Cn1c(=O)c2[nH]c(Cl)nc2n(C)c1=O [Dimenhydrinate] | 0.901
O=c1[nH]c(=O)n([C@H]2C[C@H](O)[C@@H](CO)O2)cc1F [Floxuridine] | 0.0967 (active)
CC(C)Cn1cnc2c(N)nc3ccccc3c21 [Imiquimod] | 1.08
CCCNCC(O)COc1ccccc1C(=O)CCc1ccccc1 (stereo not drawn) [Propafenone hydrochloride] | 1.01
CC1c2cccc(O)c2C(O)=C2C(=O)C3(O)C(O)=C(C(N)=O)C(=O)C(N(C)C)C3C(O)C21 (stereo not drawn) [Doxycycline hydrochloride] | 0.0238 (active)
OCCN(CCO)c1nc(N2CCCCC2)c2nc(N(CCO)CCO)nc(N3CCCCC3)c2n1 [Dipyridamole] | 0.993
Cc1cc(C(C)(C)CC(C)(C)C)ccc1OCCOCC[N+](C)(C)Cc1ccccc1 [Methyl benzethonium chloride] | 0.994
Oc1ccc(OCc2ccccc2)cc1 [Monobenzone] | 0.902
COc1ccc(NS(=O)(=O)c2ccc(N)cc2)nn1 [Sulfamethoxypyridazine] | 1.04
Clc1ccc(C(Cn2ccnc2)OCc2ccsc2Cl)c(Cl)c1 (stereo not drawn) [Tioconazole] | 0.934
CCC(Cc1c(I)cc(I)c(N)c1I)C(=O)O (stereo not drawn) [Iopanoic acid] | 0.971
CN(C)CCC(c1ccc(Cl)cc1)c1ccccn1 (stereo not drawn) [Chlorpheniramine maleate] | 0.995
